The results in this text go back to PubChem BioAssay (NCI).

The structures appear in SMILES notation. Compounds without any hit were thinned out: in the full panel of roughly 83,000, 20% have a hit.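 For each line, cells grew in 96-well plates with the test compound present at a single concentration for 48 hours.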 Values without a mark were called inactive. Activity calls are given as the source filed them.

The assay has as its system SNB-75 CNS. The assay is described as follows: NCI-60 one-dose screen, 48 h (100 = growth as untreated, 0 = no growth, -100 = all killed). The conditions noted are these: 10 µM unless noted. The procedure:
Growth inhibition of the SNB-75 human tumor cell line is measured as a screen for anti-cancer activity. Cells are grown in 96 well plates and exposed to the test compound for 48 hours. Compounds are tested at a single concentration, which is 10^-5 M for most compounds. The reported endpoint is percent growth (GI% or GIPRCNT), where numbers from 0 - 100% represent growth inhibition, and numbers from -100% - 0 represent cell death. For example, a value of 40 represents 60% growth inhibition. A value of 0 means no net growth occurred over the course of the experiment. A value of -40 indicates 40% of cells at the beginning of the experiment died by the end of the experiment. A value of -100 means all cells are dead at the end of the experiment.
NCI-60 Human Tumor Cell Lines Screen was performed using the standard one-dose NCI protocol, which is described in more detail at https://dtp.cancer.gov/discovery_development/nci-60/default.htm.
Compounds with GIPRCNT values below 10 were considered active. Activity score was based on GIPRCNT using the following formula: […]
Score is 0 for GIPRCNT values of 100 or above, 50 for GIPRCNT values of 0, and 100 for GIPRCNT values of -100.
As to `CCOC(=O)N1CCN(CCCCl)CC1`, the growth is 102%.

For the compound `CC(=O)N1N=C(c2cccc(Nc3ccncc3)c2)CC1c1ccccc1` (stereo not given), the growth is 53.3%.

Take `CN(C)c1ccc(-c2c(C#N)c(N)n3nc(N)c(C#N)c3c2C#N)cc1`: the growth is 88.5%.

With `Cn1c(=O)c2[nH]c(CCCc3nc4c([nH]3)c(=O)n(C)c(=O)n4C)nc2n(C)c1=O`, the growth was 105%.

For the compound `CC(c1ccccc1)n1ccnc1CO` (stereo not given), the growth is 92.4%.

Take `N/C(=N\N=C\c1cc2ccccc2s1)N/N=C/c1cc2ccccc2s1`: the growth is 95.5%.

For `O=C(CNCCO)Nc1ccc2ncnc(Nc3ccc(OCc4cccc(F)c4)c(Cl)c3)c2c1`, the growth is 88.2%.

As for `O=S(=O)(c1ccc(N/N=C\c2ccccc2)cc1)c1ccc(N/N=C/c2ccccc2)cc1`, the growth was 87%.

Take `Cc1ccc(C(c2c(O)c3cc(Br)ccc3[nH]c2=O)c2c(O)c3cc(Br)ccc3[nH]c2=O)cc1`: the growth is 83.7%.

`O=S(=O)(NCCCNc1nccc(-c2c(-c3cccc(O)c3)nc3occn23)n1)c1ccc(F)cc1`: the growth is 104%.

As to `COc1cc2nc(-c3ccc(C(F)(F)F)cc3)cc(OCCN3CCC(O)CC3)c2cc1OC`, the growth was 58.1%.

In the case of `Nc1ccccc1NC(=O)c1ccc(CN2CCC/C(=C\c3cccc(Cl)c3)C2=O)cc1`, the growth is 16.5%.

`CCOC(=O)c1c(SC)nn(-c2cc(=O)[nH]c3ccc(Br)cc23)c1N`: the growth was 94%.

Turning to `Clc1cc(Cl)cc(N2N=C(c3cccc(Nc4ccncc4)c3)CC2c2ccc3c(c2)OCO3)c1` (stereo not given), the growth is 67.5%.

For the compound `Cc1ccc(/C=C/C(=O)c2ccc(N)cc2)c(C)c1`, the growth is 97.8%.

On to `CC1=CC[C@@H]2CC[C@]3(C)[C@H](CC[C@@H]4[C@@]5(C)CCCNC(C)(C)[C@@H]5CC[C@]43C)[C@H]2[C@@H]1C`, for which the growth is 76.5%.

As to `Cc1n[nH]c(C)c1-c1c(C)n[nH]c1C`, the growth was 35.2%.

With `O=C(CCN1CCCC1)Nc1ccc2c(Nc3ccccc3)c3ccccc3nc2c1`, the growth was 10.9%.

Turning to `N#Cc1c(Nc2ccccc2)nn2cc(-c3nc4ccccc4s3)c(N)nc12`, the growth was 55.9%.

For `O=S(=O)(NCCNc1nccc(-c2c(-c3ccc(F)c(O)c3)nc3occn23)n1)c1ccccc1`, the growth is 71.9%.

For `c1ccc(-c2nn(-c3ccccc3)[n+](-c3ccccc3-c3ccccc3)n2)cc1`, the growth is 29.7%.

For the compound `Cn1ncc2c(Nc3ccccc3Cl)nc(Cl)nc21`, the growth was 78.6%.

`CCC(=O)c1ccc(O)c(OC)c1`: the growth is 100%.

For `C#Cc1cccc(NC(=O)Nc2cccc(N=C=S)c2)c1`, the growth was 89.3% [8.25 µM].

As to `CCN(CC)CCCC(Nc1c2ccc(Cl)cc2nc2ccc(OC)cc12)c1ccc(Cl)cc1` (stereo not given), the growth was 16.7%.

Regarding `NC(=O)c1ccc[n+](CC(=O)N2CCN(c3cc4c(cc3F)c(=O)c(C(=O)O)cn4C3CC3)CC2)c1`, the growth was 88.2%.

On to `C=Cc1cc[n+](CCCCCCCCCCCC)cc1`, for which the growth was 97.4%.

Regarding `O=C(O)c1cn(C2CC2)c2cc(N3CCN(C(=O)C[n+]4cccc5ccccc54)CC3)c(F)cc2c1=O`, the growth is 75.1%.

On to `O=C1NC(=S)NC(=O)C1=Cc1cccc(C=C2C(=O)NC(=S)NC2=O)c1`, for which the growth was 98.9%.

As to `CO[C@@H]1[C@H](N(C)C(=O)c2ccccc2)C[C@@H]2O[C@]1(C)n1c3ccccc3c3c4c(c5c6ccccc6n2c5c31)C(=O)NC4=O`, the growth was -14.8% (active).

For `CCOC(=O)C1=C(C)NC(C)=C(C(=O)OCC)C1c1cc(Br)c(O)c(OC)c1`, the growth is 8.16% (active).

With `COc1cc(/C=C/C(=O)c2ccc(Nc3ncnc4ccccc34)cc2)cc(OC)c1`, the growth was 70.9%.

For the compound `COc1ccc(/C=C2\COc3ccc(-c4ccccc4)cc3C2=O)cc1O`, the growth was 31.9%.

Regarding `O=C(O)c1ccc[n+](CC(=O)N2CCN(c3cc4c(cc3F)c(=O)c(C(=O)O)cn4C3CC3)CC2)c1`, the growth was 79.4%.

`C=C(C)[C@@H]1CC[C@]2(C=O)CC[C@]3(C)[C@H](CC[C@@H]4[C@@]5(C)CCCNC(C)(C)[C@@H]5CC[C@]43C)[C@@H]12`: the growth was 110%.

For the compound `COc1ccc(C(=O)c2cc3c(N)c(C(=O)Nc4cccc(Cl)c4C)sc3nc2C)cc1`, the growth is -7.69% (active).

In the case of `O=C(OC(OC(=O)c1cc(Cl)cc(Cl)c1)c1cccc2ccccc12)c1ccccc1` (stereo not given), the growth was 99.3%.

Take `CCCOc1nc(SCCC)nc2c1cnn2-c1ccccc1`: the growth was 98.6%.

Take `COc1ccc(-c2c(-c3ccccc3)noc2N)cc1OC`: the growth is 101%.

As for `O=[N+]([O-])c1cccc(-c2nc(-c3ccc(Cl)cc3Cl)cn2-c2ccccc2)c1`, the growth was -56.7% (active).
